Screens as filed in PubChem BioAssay.
Hits are enriched below; roughly 6.8% of the tested compounds scored in any of these assays.
Pf Dd2 growth = inhibitors of Plasmodium falciparum Dd2 growth | AID 1159554 | 94,000 tested, 2.3% active | P. falciparum Dd2 growth, SYBR Green, 72 h; stronger effect = lower value | activity change, % at 10 µM; in the data active means activity change below about -80%; inconclusive means no clear call, values can overlap the other calls
T cruzi growth-1 = inhibitors of T. cruzi proliferation; T. cruzi beta-gal in NIH3T3, GalScreen luminescence, 90 h; inhibition, % at 8.34 µM; 77,000 tested, 5.9% active;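 active means mean inhibition above about 93%, with at least 55% of replicates each passing it, limit read from the data, passing the limit was not always enough; inconclusive means only one of those two conditions holds; inactive means neither condition holds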
C diff HTS = C. difficile growth inhibition. Clostridium difficile clinical isolate growth, OD600, 24 h; stronger effect = lower value. growth activity, negative = inhibition, % at 16 µg/mL (by protocol). 86,000 tested, 0.25% active. AID 1259249;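 active means mean growth activity at or below -80% and every replicate also at or below -80%; inconclusive means mean at or below -80% but some replicate above -80%; inactive means mean growth activity above -80%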;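 further: 0% = DMSO wells and -100% = levofloxacin 16 µg/mL wells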
T cruzi growth-2 = inhibitors of T. cruzi proliferation. shares compounds with T cruzi growth-1. T. cruzi beta-gal in NIH3T3, GalScreen luminescence, 90 h. inhibition, % at 8.35 µM. 5,600 tested, 72% active;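 active means mean replicate inhibition above about 95% and at least 55% of replicates individually reaching it, limit read from the data; inconclusive means only one of the two criteria is met; inactive means neither criterion is met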
T cruzi growth-3 = Trypanosoma cruzi proliferation inhibition; shares compounds with T cruzi growth-1; T. cruzi beta-gal in NIH3T3, GalScreen luminescence, 90 h; inhibition, % at 2.09 µM; 5,600 tested, 21% active; AID 651740;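 active means mean inhibition above about 95%, with at least 55% of replicates also reaching it, limit read from the data; inconclusive means meets just one of the two conditions; inactive means meets neither condition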;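 further: plate controls were neutral control median for no effect and positive control median for full effect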
3T3 cytotox = NIH/3T3 (mouse) viability loss. shares compounds with T cruzi growth-1. NIH/3T3 viability, CellTiter-Glo ATP luminescence, 90 h. cytotoxicity (signal decrease), % at 8.35 µM. 5,600 tested, 14% active;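 active means mean signal decrease across replicates above about 35% based on untreated-well scatter, with enough replicates individually passing, limit read from the data; inconclusive means no rule stated though some were filed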;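 further: 0% = median of neutral control wells and 100% = median of positive control wells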
NIH3T3 tox 2 = NIH/3T3 (mouse) viability loss; shares compounds with T cruzi growth-1; NIH/3T3 viability, CellTiter-Glo ATP luminescence, 90 h; inhibition, % at 24.9 µM; 5,600 tested, 56% active;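 active means mean loss of cell viability signal at or above a set limit, and enough replicates individually reaching it; inconclusive means meets only the mean limit or only the replicate share; inactive means meets neither condition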;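 further: 0% = median of neutral control wells and 100% = median of positive control wells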
* marks the source's active call; other numbers are inactive results; u = inconclusive; x = no result shown.

SMILES | Pf Dd2 growth | T cruzi growth-1 | C diff HTS | T cruzi growth-2 | T cruzi growth-3 | 3T3 cytotox | NIH3T3 tox 2
C[C@H](CO)N1C[C@H](C)[C@H](CN(C)Cc2ccc(C(=O)Nc3ccccc3N)cc2)Oc2c(NC(=O)c3ccncc3)cccc2C1=O | 6 | u | -3 | 105* | 83 | 5 | u
O=C(C1CCCC1)N1CC2(C1)[C@H](c1ccccc1)[C@H](CO)N2CC1CC1 | -20 | x | 12 | x | x | x | x
CO[C@H]1CN(C)C(=O)c2ccc(NC(=O)NC(C)C)cc2OC[C@@H](C)N(Cc2ccccn2)C[C@@H]1C | -40 | 100* | x | 60 | -42 | 15 | 7
O=C(Nc1ccccc1F)N1CCCCN2[C@H](CO)[C@H](c3ccc(C#Cc4ccccc4)cc3)[C@H]2C1 | -69 | 42 | 5 | x | x | x | x
COc1ccc(C#Cc2ccc3c(c2)[C@H]2[C@H](CCN2C(=O)c2ccccc2F)[C@H](CO)N3)cc1 | -65 | u | 47 | 106* | 99* | 43* | 62*
O=S(=O)(c1ccccc1F)N1CC[C@@H]2[C@H](CO)Nc3ccc(-c4ccccc4F)cc3[C@@H]21 | 8 | 45 | 7 | x | x | x | x
C[C@@H]1CN([C@H](C)CO)C(=O)c2cc(C#Cc3ccccc3)cnc2O[C@H]1CN(C)S(=O)(=O)c1ccccc1F | -55 | u | -2 | 105* | 70 | 24 | 46*
CCC(=O)N(C)C[C@H]1Oc2ncc(C#CCc3ccccc3)cc2C(=O)N([C@@H](C)CO)C[C@H]1C | -31 | x | -7 | x | x | x | x
COCC(=O)N1C[C@H]2[C@@H](c3ccccc31)[C@H](CO)N2C(=O)C1CCCCC1 | 10 | 6 | 8 | x | x | x | x
C[C@H](CO)N1C[C@H](C)[C@H](CN(C)C(=O)Nc2ccc(F)cc2)OCCCC[C@H](C)Oc2ccc(NC(=O)Nc3ccc(C(F)(F)F)cc3)cc2C1=O | 10 | 98* | 0 | 91 | 109* | 19 | 18
CC(C)NC(=O)N(C)C[C@@H]1Oc2ccc(NC(=O)Nc3ccc(C(F)(F)F)cc3)cc2CC(=O)N([C@@H](C)CO)C[C@@H]1C | -1 | 8 | 4 | x | x | x | x
O=C([C@H]1[C@H](CO)[C@H]2Cn3c(cccc3=O)[C@@H]1N2CC1CCCC1)N1CCCCC1 | 3 | 6 | 5 | x | x | x | x
C[C@H]1CN([C@@H](C)CO)C(=O)CCCn2cc(nn2)CO[C@@H]1CN(C)Cc1ccccc1 | 2 | -21 | x | x | x | x | x
COCC#Cc1ccc([C@@H]2[C@H](CO)N3CCCCN(S(=O)(=O)c4cccc(OC)c4)C[C@@H]23)cc1 | -45 | 107* | -4 | 103* | 38 | 32 | 45*
C[C@@H]1CN([C@@H](C)CO)C(=O)c2cc(NC(=O)C3CCCCC3)ccc2O[C@@H]1CN(C)Cc1ccc(-c2ccccc2)cc1 | 3 | u | x | 104* | 83 | 24 | 80*
CCN1[C@@H]2c3ccc(C4=CCCCC4)c(=O)n3C[C@H]1[C@H](CO)[C@H]2C(=O)NCc1ccccn1 | 3 | 26 | 0 | x | x | x | x
Cc1cccc(S(=O)(=O)N2[C@@H]3CNC[C@H]2C3c2ccc(-c3ccccc3C)cc2)c1 (stereo partly drawn) | -11 | x | 42 | x | x | x | x
O=C(Nc1ccccc1F)N1C[C@@H]2[C@H](c3ccccc31)[C@H](CO)N2C(=O)C1CCOCC1 | -79 | 107* | -1 | -60 | -16 | -7 | -15
COc1ccc(NC(=O)N(C)C[C@@H]2OCCCC[C@@H](C)Oc3ccc(NS(=O)(=O)c4c(C)noc4C)cc3C(=O)N([C@@H](C)CO)C[C@H]2C)cc1 | -35 | 45 | -3 | x | x | x | x
COc1ccc(NC(=O)Nc2ccc3c(c2)C(=O)N([C@@H](C)CO)C[C@H](C)[C@@H](CN(C)S(=O)(=O)c2ccc(Cl)cc2)OCCCC[C@H](C)O3)cc1 | -75 | 113* | -2 | 105* | 96* | -9 | 15
C[C@@H]1CCCCO[C@H](CN(C)S(=O)(=O)c2ccc(Cl)cc2)[C@H](C)CN([C@H](C)CO)C(=O)c2cc(NS(=O)(=O)c3ccccc3)ccc2O1 | -70 | 99 | 2 | x | x | x | x
N#Cc1cccc(-c2ccc([C@H]3[C@H]4CN(C(=O)Nc5cccc(F)c5)CCCCN4[C@H]3CO)cc2)c1 | -18 | 122* | 9 | 110* | 60 | -6 | -8
C[C@H](CO)N1C[C@H](C)[C@H](CN(C)S(=O)(=O)c2cccs2)Oc2ncc(-c3cccc(C(F)(F)F)c3)cc2C1=O | -1 | 106* | -1 | 103* | 45 | 30 | 27*
O=C(Nc1ccc2c(c1)[C@H]1C[C@H](CC(=O)N3CCOCC3)O[C@@H](CO)[C@H]1O2)NC1CCCC1 | 10 | 8 | 3 | x | x | x | x
C[C@@H]1CN([C@@H](C)CO)S(=O)(=O)c2ccc(-c3ccccc3)cc2O[C@H]1CN(C)C(=O)Nc1ccccc1F | -38 | 55 | x | x | x | x | x
SMILES | Pf Dd2 growth | T cruzi growth-1 | C diff HTS | T cruzi growth-2 | T cruzi growth-3 | 3T3 cytotox | NIH3T3 tox 2
Cc1ccc(S(=O)(=O)Nc2ccc3c(c2)C(=O)N([C@H](C)CO)C[C@@H](C)[C@@H](CN(C)C(=O)CCC(F)(F)F)OCCCC[C@H](C)O3)cc1 | -6 | 2 | x | x | x | x | x
COCC#Cc1ccc([C@H]2[C@H](CO)N3C(=O)CN(C(=O)c4cccnc4)C[C@@H]23)cc1 | 19 | x | 10 | x | x | x | x
O=S(=O)(c1ccc(F)cc1)N1C[C@H]2[C@@H](c3ccccc31)[C@@H](CO)N2Cc1ccc2c(c1)OCO2 | -30 | 80 | -3 | x | x | x | x
COc1ccc(NC(=O)Nc2ccc3c(c2)CC(=O)N([C@@H](C)CO)C[C@@H](C)[C@H](CN(C)S(=O)(=O)c2ccc(Cl)cc2)O3)cc1 | -42 | -13 | -10 | x | x | x | x
Cc1noc(C)c1S(=O)(=O)N(C)C[C@H]1Oc2ccc(NC(=O)CCCCCC(=O)Nc3ccccc3N)cc2CC(=O)N([C@@H](C)CO)C[C@@H]1C | -35 | x | 7 | x | x | x | x
C[C@@H]1CCCCO[C@H](CN(C)Cc2ccc(C(F)(F)F)cc2)[C@H](C)CN([C@@H](C)CO)C(=O)c2cc(NC(=O)Nc3ccccc3)ccc2O1 | -76 | 77 | 4 | x | x | x | x
C[C@@H]1CN([C@@H](C)CO)C(=O)c2cc(-c3ccccc3)cnc2O[C@H]1CN(C)C | 12 | 21 | -2 | x | x | x | x
O=S(=O)(c1ccccc1F)N1CCCCN2[C@H](CO)[C@H](c3ccc(-c4ccncc4)cc3)[C@H]2C1 | -16 | 102* | -6 | 105* | 35 | 9 | 0
C[C@H]1CN([C@@H](C)CO)S(=O)(=O)c2ccc(C#CC3CC3)cc2O[C@H]1CN(C)C(=O)C1CCCCC1 | -38 | 100* | -3 | 106* | 84 | 13 | 51*
Cc1ccc(S(=O)(=O)N(C)C[C@@H]2Oc3cc(C#Cc4ccccc4)ccc3S(=O)(=O)N([C@@H](C)CO)C[C@@H]2C)cc1 | -39 | x | 4 | x | x | x | x
O=C(Nc1cc(F)ccc1F)N1CCCCN2[C@H](CO)[C@@H](c3ccc(-c4cccnc4)cc3)[C@H]2C1 | -26 | 61 | -10 | x | x | x | x
CC(C)C#Cc1ccc2c(c1)O[C@@H](CN(C)C(=O)c1ccncc1)[C@@H](C)CN([C@H](C)CO)S2(=O)=O | -11 | 107* | 1 | 102* | u | 27 | 42*
